# From PubChem BioAssay
# For part of these data: Entries with a potency or affinity are not part of this list. The source made the active and inactive calls. Unless noted, the rule behind the calls is not given here.
# Experiments:
# [1] = resazurin metabolic signal in HepG2 cells – cell-based, resazurin fluorescence, 24 h, PK04 Diversity Set, profiling panel (AID 1172); settings: HepG2 viability, higher = more signal
# [2] = budding yeast growth changes without added modifier – OD600, strain BY4716, 24 h, basal condition, primary screen (AID 1173); settings: S. cerevisiae BY4716 growth, OD600, 24 h; higher = more signal, called active from +8 up or from −8 down
# [3] = viability profiling in MM1S myeloma cells – cell-based, resazurin fluorescence, basal, 24 h, PK04 Diversity Set, profiling panel (AID 1174); settings: higher = more signal, called active from +8 up or from −8 down;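 note: MM1S multiple myeloma cell line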
# [4] = target: Dihydroorotate dehydrogenase (quinone), mitochondrial (Plasmodium falciparum (isolate 3D7)) (UniProt Q08210); test: inhibition of P. falciparum DHODH – biochemical, C-terminal His tag, absorbance 600 nm, primary screen (AID 1175); settings: PfDHODH enzyme, DCIP absorbance 600 nm; higher = more signal, called active from +8 up or from −8 down;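 note: recombinant parasite enzyme with a five histidine tag at its C terminus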
# Sequence of Dihydroorotate dehydrogenase (quinone), mitochondrial (Plasmodium falciparum (isolate 3D7)) (Q08210 whole entry, looked up): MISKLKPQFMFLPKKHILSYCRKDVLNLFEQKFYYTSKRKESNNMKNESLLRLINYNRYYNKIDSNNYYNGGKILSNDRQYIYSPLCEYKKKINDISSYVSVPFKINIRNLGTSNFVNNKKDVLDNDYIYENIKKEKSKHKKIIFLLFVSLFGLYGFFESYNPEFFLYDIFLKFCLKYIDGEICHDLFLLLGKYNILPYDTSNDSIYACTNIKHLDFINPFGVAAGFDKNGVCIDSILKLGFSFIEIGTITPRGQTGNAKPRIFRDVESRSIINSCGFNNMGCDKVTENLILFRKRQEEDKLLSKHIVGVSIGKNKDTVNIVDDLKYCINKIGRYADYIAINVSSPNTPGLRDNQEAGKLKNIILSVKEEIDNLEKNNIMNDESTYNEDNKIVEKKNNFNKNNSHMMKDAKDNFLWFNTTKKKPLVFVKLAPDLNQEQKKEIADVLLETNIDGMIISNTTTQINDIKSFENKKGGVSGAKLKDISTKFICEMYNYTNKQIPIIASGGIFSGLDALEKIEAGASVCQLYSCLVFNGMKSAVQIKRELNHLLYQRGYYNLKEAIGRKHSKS
# [5] = inhibition of PAO1 biofilm formation – strain PAO1, LB-PBS medium, absorbance 600 nm, primary screen (AID 1176); settings: P. aeruginosa PAO1 growth/biofilm, A600, 12 h; higher = more signal
# [6] = growth modulation of vineyard yeast isolate – strain RM11-1a, OD600, basal, 24 h, primary screen (AID 1177);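 note: cultures grown under basal conditions with no added stressor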; settings: S. cerevisiae RM11-1a growth, OD600, 24 h; higher = more signal, called active from +8 up or from −8 down
# [7] = growth of efflux-deficient E. coli DRC39 – strain DRC39, OD650, 24 h, E. coli filamentation inducers, primary screen (AID 1178);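 note: growth measured as culture turbidity by optical density at 650 nm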; settings: E. coli DRC39 acrAB, higher = more signal, called active from +8 up or from −8 down
# [8] = growth of efflux-deficient E. coli DRC39 – strain DRC39, OD650, 48 h, E. coli filamentation inducers, primary screen (AID 1179);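 note: screen aims at cell division blockers that make cells filament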; settings: E. coli DRC39 delta-acrAB growth, higher = more signal, called active from +8 up or from −8 down
# [9] = viability profiling in RPMI8226 myeloma cells – cell-based, resazurin fluorescence, basal, 24 h, PK04 Diversity Set, profiling panel (AID 1180); settings: higher = more signal;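 note: RPMI8826 multiple myeloma cell line at 5000 cells per well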
# [10] = target: E3 ubiquitin-protein ligase XIAP (Homo sapiens) (UniProt P98170); test: small molecules binding XIAP protein – biophysical, small-molecule microarray, fluorescence 635 nm, primary screen (AID 1181); settings: higher = more signal;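 note: score merges 667 nm emission and signal to noise over triplicate slides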
# Sequence of E3 ubiquitin-protein ligase XIAP (Homo sapiens) (P98170 whole entry, looked up, the tested form may be a part): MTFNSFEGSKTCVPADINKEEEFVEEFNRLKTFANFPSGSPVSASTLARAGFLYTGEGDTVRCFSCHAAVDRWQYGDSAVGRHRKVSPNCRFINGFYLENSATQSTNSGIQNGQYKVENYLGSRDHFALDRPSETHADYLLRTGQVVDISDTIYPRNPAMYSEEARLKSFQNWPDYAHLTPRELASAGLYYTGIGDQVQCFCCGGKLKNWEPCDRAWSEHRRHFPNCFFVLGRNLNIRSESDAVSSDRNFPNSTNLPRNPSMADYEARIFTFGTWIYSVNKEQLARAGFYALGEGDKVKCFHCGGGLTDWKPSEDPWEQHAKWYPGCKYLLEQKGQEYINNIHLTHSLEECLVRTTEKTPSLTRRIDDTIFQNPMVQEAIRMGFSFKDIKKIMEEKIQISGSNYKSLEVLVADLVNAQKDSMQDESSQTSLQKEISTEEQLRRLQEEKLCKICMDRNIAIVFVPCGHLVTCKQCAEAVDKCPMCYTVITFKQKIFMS
# [11] = test system: XIP peptide (Xip251-270) binding; test: XIP fragment 251-270 binding compounds – biochemical, small-molecule microarray, fluorescence 635/667 nm, 0.1 µg/mL protein, primary screen (AID 1182); settings: fluorescent protein binding, 635 nm, higher = more signal, called active from +8 up or from −8 down
# [12] = test system: XIP peptide (Xip251-270); test: compounds binding XIP fragment 251-270 – biochemical, small-molecule microarray, fluorescence 635/667 nm, 0.5 µg/mL protein, primary screen (AID 1183); settings: fluorescence 635 nm, higher = more signal
# [13] = blood-stage malaria parasite viability loss – strain 3D7, DAPI fluorescence, 100 nL, primary screen (AID 1184);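 note: parasites grown inside human red blood cells in medium with human serum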; settings: P. falciparum 3D7 growth, 3 d, higher = more signal
# [14] = target: Homeobox protein Hox-A13 (Mus musculus) (UniProt Q62424); test: disruptors of Hoxa13 oligonucleotide interaction – biochemical, fluorescence polarization, labeled oligonucleotide, primary screen (AID 1185); settings: Hoxa13:DNA binding, 15 min, higher = more signal, called active from +8 up or from −8 down
# Sequence of Homeobox protein Hox-A13 (Mus musculus) (Q62424 whole entry, looked up): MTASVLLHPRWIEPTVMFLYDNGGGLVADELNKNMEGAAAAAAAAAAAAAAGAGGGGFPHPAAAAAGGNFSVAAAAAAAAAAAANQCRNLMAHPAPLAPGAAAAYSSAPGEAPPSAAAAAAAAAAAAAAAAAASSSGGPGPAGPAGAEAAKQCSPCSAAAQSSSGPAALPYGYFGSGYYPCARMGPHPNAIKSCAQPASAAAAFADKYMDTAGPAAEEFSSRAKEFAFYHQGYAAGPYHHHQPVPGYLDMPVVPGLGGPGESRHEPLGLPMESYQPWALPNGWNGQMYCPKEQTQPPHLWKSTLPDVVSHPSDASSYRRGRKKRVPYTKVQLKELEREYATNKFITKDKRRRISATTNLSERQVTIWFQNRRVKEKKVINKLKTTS
# [15] = blockers of DNA damage checkpoint Chk1 activation – imaging, HeLa, hydroxyurea, phospho-Chk1 antibody, percent positive cells, primary screen (AID 1186); settings: hydroxyurea-induced phospho-Chk1 immunofluorescence imaging, higher = more signal
# [16] = blockers of DNA damage checkpoint Chk1 activation – imaging, HeLa, hydroxyurea, phospho-Chk1 nuclear intensity, primary screen (AID 1187); settings: hydroxyurea-induced phospho-Chk1 immunofluorescence imaging, higher = more signal
# [17] = C. neoformans lysis by adenylate kinase leakage – AK release luminescence, cherry-picks, dose response (AID 687000;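 active = fitted dose curve reaches 40% lysis signal rise at or below the highest valid concentration tested for that sample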;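 note: luminescent detection of adenylate kinase leaking from lysed yeast; 0% = median neutral control signal and 100% = double that signal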); settings: 4 h, 100% = twice the neutral-control signal; series mostly up to 15 µM
# [18] = viability loss in HepG2 hepatoma cells – cell-based, cherry-picks, set 2, cytotoxicity control, dose response (AID 687002;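 active = a dose-response fit showing signal loss, with half-maximal concentration no higher than twice the top tested dose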); settings: ATP luminescence (CellTiter-Glo), 48 h; series mostly up to 26 µM
# [19] = viability loss in HeLa cells – cell-based, ATP luminescence, cherry-pick samples, cytotoxicity control, dose response (AID 687004;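 active = a fitted half-maximal concentration no higher than twice the top valid tested dose, with signal falling as cells die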;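 note: 0% = neutral control median and -100% = staurosporine 10 µM control median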); settings: ATP luminescence (CellTiter-Glo), 48 h; series mostly up to 26 µM
SMILES,z-score [1],z-score [2],z-score [3],composite z-score [4],z-score [5],z-score [6],z-score [7],z-score [8],z-score [9],composite z-score [10],composite z-score [11],composite z-score [12],z-score [13],z-score [14],z-score [15],z-score [16],outcome [17],outcome [18],outcome [19]
COc1cc(Cc2cc3c(c(CCc4ccccc4)n2)[Si](C(C)C)(C(C)C)OC3)cc(OC)c1OC,1.47,-0.0438 (inactive),0.273 (inactive),-0.606 (inactive),0.726 (inactive),0.404 (inactive),-0.171 (inactive),0.365 (inactive),0.815,0.107,-0.521 (inactive),-0.122,-2.33,-3.47 (inactive),-0.0504 (inactive),-0.0848 (inactive),–,–,–
CCCC=C(CCC)[C@@H](NC(=O)c1ccccc1)c1ccccc1,-0.232,0.752 (inactive),-1.01 (inactive),-0.421 (inactive),1.27 (inactive),0.0321 (inactive),0.164 (inactive),0.475 (inactive),0.0944,0.086,-1.3 (inactive),-0.905,-0.639,-0.832 (inactive),-0.442 (inactive),-0.784 (inactive),–,–,–
C=C(C(=O)CC[C@H](OC(=O)c1ccccc1-c1ccccc1C(=O)O)c1ccc(CO)o1)C(C)C,-0.256,0.656 (inactive),0.192 (inactive),-0.976 (inactive),0.98 (inactive),1.73 (inactive),0.101 (inactive),0.0357 (inactive),0.951,-0.153,0.161 (inactive),0.697,-0.241,-6.22 (inactive),0.38 (inactive),0.239 (inactive),–,–,–
COCCOC(=O)N1C(=O)[C@@]2(c3cc(C#CC4=CCCCC4)ccc31)[C@H](c1ccc(O)cc1)N1[C@H](c3ccccc3)[C@H](c3ccccc3)OC(=O)[C@H]1[C@@H]2C(=O)N1CCCCCCC1,0.32,-0.615 (inactive),1.17 (inactive),0.104 (inactive),1.35 (inactive),0.19 (inactive),0.15 (inactive),1.29 (inactive),0.768,-0.445,0.505 (inactive),0.678,-1.66,2.08 (inactive),-0.104 (inactive),0.0587 (inactive),–,–,–
Cc1ccc(N2C(=O)c3ccccc3[C@](C)(C(=O)NCC(C)C)[C@@H]2c2ccc(CO)cc2)nc1,0.1,0.726 (inactive),-0.558 (inactive),1.08 (inactive),0.14 (inactive),1.42 (inactive),0.401 (inactive),-0.247 (inactive),-0.481,-0.0095,-0.223 (inactive),-0.662,0.11,-2 (inactive),0.341 (inactive),0.123 (inactive),–,–,–
COC(=O)C[C@H]1O[C@]2(C(=O)N(Cc3ccccc3)c3ccc(I)cc32)[C@@H](C)[C@@H]1[Si](C)(C)c1ccc(OC)cc1,-0.583,-2.01 (inactive),-0.146 (inactive),0.94 (inactive),-0.435 (inactive),0.765 (inactive),-0.493 (inactive),-0.598 (inactive),-0.196,-0.211,-0.0923 (inactive),-0.0988,-3.07,1.04 (inactive),-0.504 (inactive),-0.584 (inactive),–,–,–
O=C1c2ccccc2[C@@]2(Cc3ccccc3N(CC(F)(F)F)C2=O)[C@H](c2ccc(CO)cc2)N1C1CCCCC1,-0.0665,0.713 (inactive),1.07 (inactive),-24.3 (active),0.379 (inactive),-0.572 (inactive),0.172 (inactive),-0.411 (inactive),0.748,-0.2,0.586 (inactive),0.536,-0.361,0.601 (inactive),-0.202 (inactive),-0.26 (inactive),–,–,–
CCOC(=O)C1=CC[C@@H](c2ccccc2)N(S(=O)(=O)c2ccc(C)cc2)[C@H]1C,0.302,1.11 (inactive),-0.209 (inactive),-1.18 (inactive),-0.0601 (inactive),1.43 (inactive),-0.472 (inactive),-0.4 (inactive),-0.875,0.0512,0.214 (inactive),0.862,-1.5,-2.38 (inactive),-0.325 (inactive),-0.586 (inactive),–,–,–
N#Cc1ccc(NN2C(C(O)c3ccc(I)cc3)C=CC3C(=O)N(c4ccccc4)C(=O)C32)cc1 (stereo unspecified),-1.59,0.179 (inactive),-1.34 (inactive),-0.165 (inactive),0.944 (inactive),0.62 (inactive),-0.904 (inactive),-0.397 (inactive),-0.328,-0.256,0.816 (inactive),0.464,0.175,-1.01 (inactive),-0.308 (inactive),0.145 (inactive),–,–,–
C=C(CCCC)/C(=C/C[C@@H](OC(=O)c1ccncc1)c1ccc(CO)o1)c1cnc2ccccc2c1,-0.0346,-1.95 (inactive),0.82 (inactive),-7.54 (inactive),0.154 (inactive),-0.27 (inactive),0.698 (inactive),0.29 (inactive),0.501,0.451,0.518 (inactive),0.776,-0.573,-4.65 (inactive),0.222 (inactive),-0.125 (inactive),–,–,–
COCCOC(=O)N1C(=O)[C@@]2(c3cc(C#CCNC(N)=O)ccc31)[C@H](C(=O)N1CCCCCCC1)[C@H]1C(=O)O[C@H](c3ccccc3)[C@H](c3ccccc3)N1[C@@H]2c1ccccc1OCCO,0.0533,1.41 (inactive),0.188 (inactive),0.641 (inactive),2.08 (inactive),2.43 (inactive),0.532 (inactive),0.614 (inactive),0.368,0.291,0.252 (inactive),0.276,-1.87,3.73 (inactive),-0.0292 (inactive),-0.349 (inactive),–,–,–
COc1cc(CO)cc(I)c1O[C@H]1C=C(C(=O)NCCO)C[C@@H](N(CC2CCCCC2)C(=O)c2cc3ccccc3oc2=O)[C@@H]1O,0.479,-0.514 (inactive),0.308 (inactive),-0.23 (inactive),0.343 (inactive),0.372 (inactive),0.663 (inactive),0.283 (inactive),0.393,-0.12,0.193 (inactive),0.24,1.04,-6.1 (inactive),0.113 (inactive),0.194 (inactive),inactive,inactive,inactive
C[C@]1(C(=O)NCCN2CCOCC2)c2ccccc2C(=O)N(Cc2ccccc2)[C@H]1c1ccc(CO)cc1,0.702,-0.46 (inactive),0.402 (inactive),1 (inactive),0.662 (inactive),1.2 (inactive),0.223 (inactive),0.134 (inactive),0.85,0.144,0.946 (inactive),0.78,-1.22,-3.99 (inactive),0.0553 (inactive),0.0648 (inactive),–,–,–
O=C(CS)NCCCCCCNC(=O)[C@@H]1C[C@@H]2C(=O)N[C@@H](Cc3ccccc3)C(=O)N2[C@@H]1c1ccc(O)cc1,-0.306,0.636 (inactive),0.0515 (inactive),0.224 (inactive),-0.239 (inactive),0.809 (inactive),-0.288 (inactive),-0.889 (inactive),-0.518,0.0518,0.794 (inactive),0.811,-1.02,-2.14 (inactive),-0.0496 (inactive),0.23 (inactive),–,–,–
Cc1ccc([C@@H]2CC=C(C(=O)O)[C@H](c3ccccc3)N2S(=O)(=O)c2ccc(C)cc2)cc1,-1.02,-2.08 (inactive),-1.26 (inactive),-0.527 (inactive),-0.405 (inactive),0.0193 (inactive),-1.36 (inactive),-1.3 (inactive),-1.99,-0.202,1.71 (inactive),0.909,-0.745,-7.09 (inactive),-0.489 (inactive),-0.824 (inactive),–,–,–
Cc1ccc(N2C(=O)c3ccccc3[C@@H](C(=O)NCC(F)(F)F)[C@@H]2c2ccc(CO)cc2)nc1,0.129,-0.789 (inactive),1.21 (inactive),-0.417 (inactive),0.429 (inactive),-0.872 (inactive),0.419 (inactive),0.127 (inactive),0.607,-0.227,-0.118 (inactive),-0.138,-0.0188,-0.71 (inactive),-0.0128 (inactive),0.171 (inactive),–,–,–
C[N+](C)(C)CCCCNC(=O)[C@H]1C[C@H]2C(=O)NCC(=O)N2[C@H]1c1cccc(OCCO)c1,0.052,0.167 (inactive),-0.935 (inactive),-29.2 (active),1 (inactive),0.105 (inactive),-0.158 (inactive),-0.271 (inactive),-1.15,0.133,1.88 (inactive),0.839,0.312,-2.52 (inactive),0.0452 (inactive),-0.0729 (inactive),–,–,–
COc1ccc([Si](C)(C)[C@H]2[C@H](CC(=O)N(CCO)Cc3ccccc3)O[C@@]3(C(=O)N(C)c4ccccc43)[C@@H]2C)cc1,0.514,-1.42 (inactive),-0.0262 (inactive),-0.0113 (inactive),0.72 (inactive),0.11 (inactive),0.681 (inactive),0.455 (inactive),0.216,0.001,0.0642 (inactive),0.369,-0.134,-6.95 (inactive),-0.217 (inactive),-0.251 (inactive),–,–,–
